From PubChem
HT1080NT lethal = kills 2HG-producing HT-1080-NT fibrosarcoma cells; AID 686970; HT-1080-NT fibrosarcoma viability, CellTiter-Glo ATP luminescence, 48 h; Potency, µM (doses to about 46.1 µM), most hits filed as cytotoxic; hit rate 1.6% among 360,000;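 also: NT is the 2HG producing partner of a matched IDH1 knockdown line; nearly all actives have a fitted effect of over 55% in size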
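HT-1080-NT; 750 cells/well; 5% FBS RPMI; 48 h compound, 37 degrees C; CellTiter-Glo luminescence; curve fitting and curve-class assignment.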
KB-3-1 cytotox = KB-3-1 parental cell cytotoxicity | hit rate 1.4% among 400,000 | KB-3-1 viability, CellTiter-Glo ATP luminescence, 72 h | Potency, µM (highest dose often 46.1 µM), hits mostly cytotoxic; also: nearly all actives have a fitted effect of over 60% in size
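Parental KB-3-1 viability, qHTS format: 72 h compound exposure, 37 °C; CellTiter-Glo; media-only wells and DMSO plates as controls; concentration-effect fits on corrected data.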
HT1080 IDH1KD tx = kills HT-1080 cells with IDH1 knockdown | hit rate 2% among 360,000 | HT-1080 IDH1 knockdown viability, ATP luminescence, 48 h | Potency, µM (doses to about 46.1 µM), actives largely listed as cytotoxic
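% activity derives from luminescence (CellTiter-Glo), normalised to DMSO and no-cell wells. HT-1080-IDH1KD cells, 750/well, had 48 h compound exposure at 37 °C.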
DT40 TDP1 no CPT = qHTS for Inhibitors of human tyrosyl-DNA phosphodiesterase 1 (TDP1): qHTS in cells in absence of CPT. AID 686978, 2013. hit rate 15% among 420,000. DT40 Tdp1-/- hTDP1 cells, no CPT, ATP luminescence, 48 h. Potency, µM (top dose mostly 46.2 µM), most hits filed as inhibitors; also: nearly all actives have a fitted effect of over 55% in size
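Seeded 400 DT40-hTDP1 cells/well (vehicle DMSO, no 20 nM CPT); pinned compounds; ≥48 hr at 37 °C; CellTiter-Glo luminescence as viability measure.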
KB-V1 MDR tox = KB-V1 MDR subline cytotoxicity | KB-V1 MDR cells viability, CellTiter-Glo, 72 h | Potency, µM (series often up to 46.1 µM), most hits filed as cytotoxic | hit rate 3.4% among 400,000; also: nearly all actives have a fitted effect of over 60% in size
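KB-V1, DMEM (no phenol red) + 10% FBS; cpd pin-transferred, titration series; 72 h, 37 degrees C; CellTiter-Glo, luminescence. Data normalized, curve-fit.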
DT40 TDP1 CPT = DT40-hTDP1 cell growth loss with CPT; Potency, µM (highest dose often 46.2 µM), most hits filed as inhibitors; chicken DT40 Tdp1-/-;hTDP1 cells + 20 nM CPT, ATP luminescence, 48 h; hit rate 12% among 420,000; AID 686979; also: nearly all actives have a fitted effect of over 55% in size
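Chicken DT40 Tdp1-/- cells stably complemented with human TDP1 were seeded at 400 cells/well in medium containing 20 nM camptothecin, exposed to pin-transferred compounds, and grown at 37 °C for at least 48 hr. Viability was read as ATP luminescence.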
A number is an active result; - = inactive; ? = inconclusive; . = no result given; [ ] = dose if it differs, or a comment. The list is not random: actives were taken first. Their share in the collection is about 19%. Calls follow the shape of the dose curve; as a rule, active = well fitted curve in the direction sought with a large enough effect; inconclusive = small, poorly fitted or top-dose-only effect, or another doubt; inactive = no such curve, though single readings can be large; an effect the other way counts as inactive or inconclusive.

SMILES | HT1080NT lethal | KB-3-1 cytotox | HT1080 IDH1KD tx | DT40 TDP1 no CPT | KB-V1 MDR tox | DT40 TDP1 CPT
CCOC(=O)c1cccc(NC(=O)CC2C(=O)N(c3ccc(C)cc3)C(=O)N2Cc2cccc(OC)c2)c1 (stereo not drawn) | . | . | . | ? | . | 18µM
O=C(/C=C/c1ccc(OC(F)F)cc1)OCC(=O)N1CCC(c2ccccc2)=N1 | - | - | - | ? | - | ?
O=C(CN1CCOCC1)N/N=C/c1cc2ccccc2nc1Cl | - | - | - | ? | - | ?
Fc1ccccc1C1c2cccn2CCN1C(=S)Nc1ccc(Br)cc1 (stereo not drawn) | - | ? | ? | ? | - | 20.6µM
CN(c1ccc(C(=O)Nc2ccccc2Sc2ccccc2)cc1)S(C)(=O)=O | - | - | - | 21µM | ? | ?
COc1ccc(OC)c(S(=O)(=O)CC(O)COc2ccccc2Cl)c1 (stereo not drawn) | - | - | - | - | - | ?
CC(=O)Nc1ccc(NC(=O)c2nc(S(=O)(=O)Cc3ccc(F)cc3)ncc2Cl)cc1 | . | . | . | 0.41µM | . | 0.73µM
O=C(C1=C[C@H](c2csc3ccccc23)C[C@H](OCc2ccc(CO)cc2)O1)N1CCCCCCC1 | - | - | - | 21µM | - | ?
COC(=O)c1ccc(NS(=O)(=O)c2ccc3c(c2)oc(=O)n3C)cc1 | - | - | - | - | - | -
Cc1ccc(NC(=O)/C=C/c2cccc(C(F)(F)F)c2)cc1 | - | - | - | ? | ? | -
CC(=O)Nc1ccc(S(=O)(=O)NC(C)(C#N)C2CC2)cc1 (stereo not drawn) | - | - | - | - | - | -
CCN(CC)S(=O)(=O)c1ccc(C(=O)NCC2(N3CCOCC3)CCCCC2)cc1 | - | - | - | ? | - | ?
Cc1cc(Cn2nnnc2-c2ccncc2)cc(C)c1O | - | - | - | - | - | -
Cn1nc(C(C)(C)C)cc1C(=O)N1CCCCC1c1cc(C(=O)NCc2ccc(F)cc2)no1 (stereo not drawn) | - | ? | ? | 13µM | 4.1µM | 21µM
Cc1ccc(S(=O)(=O)Nc2ccc(O)c3cccnc23)cc1 | - | - | ? | 6.5µM | - | 2.9µM
CCOc1ccc(C(=O)Nc2ccc(C(=O)OCc3cc(=O)n4nc(CC)sc4n3)cc2)cc1 | . | . | . | ? | . | -
COc1ccccc1OCCn1c(NC(=O)c2ccccc2Cl)nc2ccccc21 | . | - | . | 16µM | - | 23µM
COc1cccc2cc(-c3nc4ccc(C)cc4[nH]3)c(=O)oc12 | . | - | . | ? | - | -
CC(=O)Cn1ncc(Br)c(Br)c1=O | 10µM | ? | 7.3µM | 5.2µM | ? | 5.8µM
CC1=CC2=NC(=O)/C(=C\c3cc(C)n(-c4ccccc4F)c3C)C(=N)N2O1 | - | - | - | 29µM | - | -
Cc1ccc(SCc2ccc(C(=O)NCc3ccncc3)cc2)cc1 | - | - | - | ? | 18µM | ?
CN1CCc2c(sc(N)c2C(=O)c2ccc(Cl)cc2)C1 | - | - | - | ? | ? | ?
Oc1ccccc1N1CCN(C(c2ccccc2)c2ccccc2)CC1 | - | - | ? | ? | - | ?
CC1=C/C(=N\OC(=O)/C=C/c2ccccc2)C(C)=CC1=O | - | - | - | ? | - | 23µM
COc1cccc(N2CCN(c3nc(-c4ccccc4C)cc(=O)[nH]3)CC2)c1 | ? | ? | ? | ? | ? | -
SMILES | HT1080NT lethal | KB-3-1 cytotox | HT1080 IDH1KD tx | DT40 TDP1 no CPT | KB-V1 MDR tox | DT40 TDP1 CPT
O=C(NCCc1ccccc1)C1Cc2c(-c3ccccc3)ccnc2O1 (stereo not drawn) | - | ? | ? | ? | ? | ?
Cc1[nH]c(C(=O)N/N=C/c2ccc(C(=O)O)cc2)c(C)c1C(=O)N/N=C/c1ccc(C(=O)O)cc1 | - | - | - | - | - | -
Cc1ccc(N(CC(=O)N2CCN(c3ccc(F)cc3)CC2)S(=O)(=O)c2c(C)noc2C)cc1 | - | - | - | ? | - | 15µM
CCn1ccnc1CN1CCc2c([nH]c3ccccc23)C1C(C)(C)C (stereo not drawn) | - | - | ? | ? | - | ?
COc1cc(O)c(C(CCN2CCOCC2)c2ccc(N(C)C)cc2)c(OC)c1 (stereo not drawn) | - | - | - | ? | - | 15µM
COc1cc(-c2nc3ccc(Cl)cn3c2Nc2ccc3c(c2)OCO3)ccc1O | . | - | . | 13µM | - | 14.6µM
C[C@@H]1CCCCO[C@H](CN(C)C(=O)Nc2cccc3ccccc23)[C@@H](C)CN([C@H](C)CO)C(=O)c2cc(N(C)C)ccc2O1 | - | - | - | 9.2µM | ? | 15µM
CCOC(=O)c1c(C)[nH]c(C(=O)N/N=C/c2ccc(Br)cc2)c1C | 0.15µM | ? | 0.092µM | 0.023µM | - | 1.2µM
Cc1c(Cl)cccc1NC(=O)CCN1CCOCC1 | - | - | - | - | - | -
CN(c1ccccc1)S(=O)(=O)c1ccc(C(=O)NCc2ccco2)cc1 | - | - | - | 16.4µM | - | ?
COc1ccc(C(=O)NCCc2ccccc2)cc1OC | - | - | - | - | - | -
CCc1nn2c(=O)c(S(=O)(=O)Nc3ccc(C(C)C)cc3)c(C)nc2s1 | - | - | - | 16µM | - | ?
Cc1ccc(S(=O)(=O)NCCC(=O)Nc2ccc(C)cc2C(=O)c2ccccc2)cc1 | - | - | - | 20.6µM | - | ?
COC(=O)c1c(NC(=O)C2CCCCC2)sc2c1CCN(C(C)C)C2 | - | - | - | ? | ? | ?
Cc1cccc(N(C(=O)c2snc(C(N)=O)c2N)C(C(=O)NCC2CCCO2)c2cccs2)c1 (stereo not drawn) | - | - | - | 0.41µM | - | -
CCOc1ccc(-c2cc(C(=O)Nc3cccc(C(F)(F)F)c3)[nH]n2)c(C)c1 | - | - | - | ? | - | ?
CC(=O)N1CCCc2cc(S(=O)(=O)N(C)CC(=O)Nc3ccc(C)cc3C)ccc21 | . | - | . | ? | ? | ?
Cc1ccccc1NC(=S)NCc1ccc(F)cc1 | - | - | - | ? | ? | -
Cc1ccccc1-c1cc(NCCN2CCOCC2)ncn1 | . | . | . | - | . | -
C=CCC1NS(=O)(=O)OCC1NC(=O)OCC(Cl)(Cl)Cl (stereo not drawn) | - | - | - | - | - | -
